In PubChem BioAssay AID800 (PCMD, 2007):
Among all 220,000 compounds or so, about 650 (0.3%) were called active. No stated cut-off is given here; in the data, active means inhibition above about 40%; inactive means the rest. The sample as a whole holds a higher share of actives than the screen did.

Target: Coagulation factor XII (Homo sapiens) (UniProt P00748)
Experiment: human FXIIa protease inhibitors, primary screen, biochemical, 1536-well (AID 800);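 further: 0% = enzyme with no compound and 100% = blank without enzyme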
Settings: purified FXIIa, Boc-QGR-AMC fluorogenic substrate, 2 h; at 5 µM; hits give high values

Chain of Coagulation factor XII (Homo sapiens) (P00748 20-372 limits assumed): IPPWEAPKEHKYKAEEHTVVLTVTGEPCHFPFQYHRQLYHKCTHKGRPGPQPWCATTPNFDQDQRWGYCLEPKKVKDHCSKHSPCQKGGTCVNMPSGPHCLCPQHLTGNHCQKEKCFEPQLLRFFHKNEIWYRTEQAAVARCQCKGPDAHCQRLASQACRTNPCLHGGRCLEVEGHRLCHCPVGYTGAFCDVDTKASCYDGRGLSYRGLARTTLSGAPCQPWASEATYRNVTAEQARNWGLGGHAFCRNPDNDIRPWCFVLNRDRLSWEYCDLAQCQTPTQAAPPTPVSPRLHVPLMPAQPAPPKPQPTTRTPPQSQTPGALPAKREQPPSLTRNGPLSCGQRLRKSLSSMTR
Chain of Coagulation factor XII (Homo sapiens) (P00748 373-615 limits assumed): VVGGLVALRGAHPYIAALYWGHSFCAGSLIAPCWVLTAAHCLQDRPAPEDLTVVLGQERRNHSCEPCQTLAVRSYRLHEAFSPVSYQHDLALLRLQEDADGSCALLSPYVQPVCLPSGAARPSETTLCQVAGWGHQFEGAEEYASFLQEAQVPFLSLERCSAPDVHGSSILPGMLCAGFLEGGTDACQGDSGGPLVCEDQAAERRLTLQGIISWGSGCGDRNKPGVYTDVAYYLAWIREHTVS

inhibition, inactive:
CC(C)=CCC/C(C)=C/C(=O)O 4.62%
O=C(c1ccc(F)cc1)n1c(=S)nc2ccccn21 0.92%
O=C1NNC(c2ccccc2)=N/C1=C\c1ccc(Cl)cc1 0.78%
COc1ccc(CCNC(=O)Cn2c(=O)n(CC3CCCO3)c(=O)c3ccccc32)cc1OC (centres undefined) -8.44%
O=C(O)C1CCN(C(=O)c2cc(F)cc3c2OCOC3)CC1 4.37%
O=C1CCC(=O)N(O)CCCCCNC(=O)CCC(=O)N(O)CCCCCNC(=O)CCC(=O)N(O)CCCCCN1 6.14%
Cc1cnc(NC(=O)c2ccccn2)s1 7.08%
Cc1ccccc1Nc1c(-c2ccccc2)nc2ncccn12 5.54%
COc1ccc(CN(C(=O)c2cccs2)c2nccs2)cc1OC 14.5%
C=C1CCN([C@H](C(=O)NCc2cc(OC)c(OC)c(OC)c2)C(C)C)S(=O)(=O)c2ccccc21 4.35%
CSCC[C@H](NC(=O)CCCn1nnc2ccccc2c1=O)C(=O)O 4.87%
CCC/C(C)=N\Nc1nc2c(c(=O)n(C)c(=O)n2C)n1C 5.02%
Cc1ccc(NNC(=O)c2cccs2)cc1Cl 8.48%
FC(F)(F)c1ccnc(Oc2ccc(C3=NCCS3)cc2)c1 9.29%
CCOC(=O)NNc1cc(C(F)(F)F)ccn1 9.46%
O=C(NC1CCN(Cc2ccccc2)CC1)c1ccc(Oc2cc(Cl)cc(Cl)c2)o1 6.33%
CCOC(=O)c1cn(CC)c2cc(F)c(F)cc2c1=O 4.45%
COC(=O)c1ccc(-c2noc(CN(Cc3ccccn3)CC3CCCO3)n2)cc1 (centres undefined) 14.6%
Cc1nc(C(=O)NCc2ccccc2)sc1C1(C)CC(c2cccnc2)=NO1 (centres undefined) 6.55%
Cc1ccc(Nc2c3c(nc4ccccc24)CCC3)cc1 9.63%
COc1cc(NC(=O)c2cncc(-c3ccc(C#N)cc3)c2)cc(C(=O)Nc2cccc(C(F)(F)F)c2)c1 3.5%
C=CCC1(C#N)C(=S)NC(C)=C(C(=O)OCC)C1c1ccccc1 (centres undefined) 6.96%
COc1ccccc1-c1c(C#N)c(N)nc2c1CCC2 -2.02%
CCNc1nc(Oc2ccc(C(=O)OC)cc2)nc(N2CCOCC2)n1 9.71%
CC(C)(C)c1cc(C(=O)N/N=C/c2ccc([N+](=O)[O-])s2)n[nH]1 7.22%
CCOCC(=O)Nc1sc2c(c1C(=O)OCC)CCCC2 5.03%
CCc1cccc(CC)c1NC(=S)Nc1ccc2cn[nH]c2c1 10%
NS(=O)(=O)c1ccc(CCNC(=O)NC2CCCCC2)cc1 15%
COc1ccc2oc(N)c(C=O)c(=O)c2c1 8.71%
COC(=O)CSc1ncnc2c1cnn2-c1ccc(C)cc1C 5.55%
O=C(NNS(=O)(=O)c1ccccc1C(F)(F)F)c1cc2ncc(C(F)(F)F)cc2s1 9.81%
CNC(=O)c1cccc2nc3ccccc3nc12 6.68%
COCc1cc(=O)[nH]c(-c2ccc(C(F)(F)F)cc2)n1 8.57%
O=C(NCc1ccc2c(c1)OCO2)c1sccc1Br 8.69%
Cc1ccc(Nc2nc(N)nc(CSc3nnc(C)s3)n2)cc1 4.96%
Cc1[nH]n(C)c(=O)c1C(=O)c1c(-c2c(Cl)cccc2Cl)noc1C 2.28%
C/C=N/N(c1ccccc1)c1ccccc1 4.81%
O=[N+]([O-])c1cc(Cl)cc(/C=N/NC(=S)Nc2cc(S(=O)(=O)N3CCOCC3)ccc2Cl)c1O 6.23%
CCOC(=O)c1c(N)sc2c1CCCC2=O 5.97%
CN(c1ccccn1)c1ncnc2[nH]ncc12 3.53%
CCOc1ccc(C2c3[nH]c4ccccc4c3CCN2Cc2cccn2-c2ncccn2)cc1 (centres undefined) 4.53%
CN(C)/C=C1/C(=O)Nc2ccccc21 8.66%
COP1(=O)C[C@@H](O)[C@@H](O)[C@@H](COCc2ccccc2)O1 (some centres undefined) 5.94%
CCCCC1=CC2=CC(=O)C(C)(OC(=O)CC)C(=O)C2=CN1CCCOC(C)C (centres undefined) 7.98%
Cc1ccc(SCc2c(C(=O)N/N=C/C3CC=CCC3)nnn2-c2nonc2N)cc1 (centres undefined) 9.39%
C/C(=N/NC(=O)CC(=O)N/N=C(\C)c1ccc([N+](=O)[O-])cc1)c1ccc([N+](=O)[O-])cc1 6.83%
COC(=O)c1ccc(Oc2nc(Nc3ccc(F)cc3)nc(N3CCCC3)n2)cc1 -2.89%
CC1(C)CC(=O)C=C(Nc2ccccc2)C1 6.92%
CCOC(=O)COc1nc(C)cc(C(F)(F)F)c1C#N -0.55%
CN(c1ccc(OCC(=O)NC2=NCCS2)cc1)S(=O)(=O)c1ccc(F)cc1 7.4%
CC(=O)c1ccc(NC(=O)C2CC(=O)Nc3nc4ccccc4n32)cc1 (centres undefined) 8.34%
S=c1[nH]nc(-c2cc(-c3ccsc3)n[nH]2)n1-c1ccccc1 4.05%
Cc1nn2c(NCCN(C)C)c3c(nc2c1-c1ccccc1)CCC3 10.3%
CCOC(=O)C(=CNNc1ccsc1C(=O)OC)C(=O)OCC 8.52%
O=C(NCc1cccnc1)c1cnc2ccccc2n1 8.13%
O=C(CN1C(=O)CC(c2ccccc2)=Nc2ccccc21)NC1CCCCC1 12.2%
Cc1ccc(NC(=O)Nc2cc(-c3ccccc3)nn2C)cc1Cl -1.26%
Cc1nc(N)[nH]c(=O)c1Oc1cccc(C(F)(F)F)c1 3.61%
COCCN(C(=S)Nc1cccc(Cl)c1C)C(C)c1ccco1 (centres undefined) 6.59%
COc1cccc(Nc2nnc(SCC(=O)N3CC(=O)Nc4ccccc43)s2)c1 5.5%
CC(C)(C)NC(=O)/C(=C/c1cccnc1)NC(=O)c1ccco1 15.3%
Fc1ccc(-c2csc(-c3ccc(C4SCCS4)cc3)n2)cc1F 7.1%
CCc1nnc(NC(=O)CCC(=O)O)s1 13.2%
COCCCn1c(-c2cccs2)nc2nc3ccccc3nc21 -19.8%
COc1ccc(OCC(=O)N2CCN(C(=O)c3cccs3)CC2)cc1 0.82%
Cc1ccc(NNC(=O)C2CCC2)cc1C 10.5%
COc1ccc2[nH]c(C(=O)Nc3ccccc3Cl)cc2c1 6.03%
Cc1cccc(NC(=O)c2ccc3ccccc3n2)n1 16%
O=C(COC(=O)CCc1nc2ccccc2c(=O)[nH]1)Nc1ccc(N2CCOCC2)cc1 1.95%
Cc1cc(Cl)ccc1NNC(=O)c1snnc1C 7.13%
CCCc1c(C(=O)Nc2ccc(F)cc2)cnn1-c1ccccc1 -0.53%
S=c1[nH]c2ccccc2c2ccccc12 2.88%
CCOc1cc(CN2CCN(C(=O)CC(C)C)CC2)ccc1OC -3.42%
O=[N+]([O-])c1ccc2nc(-c3ccccn3)[nH]c2c1 5.76%
CSCC[C@H](NC(=O)NC1CCCC1)C(=O)O 0.35%
CCCC[C@@H]1CN=C(N)N1CCc1cc(C(F)(F)F)cc(C(F)(F)F)c1 2.17%
CC(C)(C)C(=O)NNC(=O)c1ccc(Oc2cc(Cl)cc(Cl)c2)o1 8.39%
COC(C[C@@H](O)[C@H](C)[C@H](O)COCc1ccccc1)OC 4.52%
Cc1noc(C)c1C(=O)OCC(=O)N1CCN(S(=O)(=O)c2ccc3ccccc3c2)CC1 1.83%
Cc1ccccc1NC(=O)Nc1ccccc1N1CCCCC1 5.71%
Cc1cc(N)n(-c2ccc(S(=O)(=O)N3CCCC3)cc2[N+](=O)[O-])n1 3.82%
NC(=O)c1nnsc1-c1ccc(-c2snnc2C(N)=O)cc1 -1.04%
CC1Cc2ccccc2N1S(=O)(=O)c1ccc(Cl)nc1 (centres undefined) 1.69%
O=C(c1ccc(Cl)cc1)N1N=C(c2ccccn2)CC1(O)C(F)(F)F (centres undefined) 8.52%
O=C(Nc1cccc(S(=O)(=O)NC2=NCCC2)c1)C1CCCCC1 14.4%
O=C(O)C1=C[C@H](c2cccs2)C[C@H](OCCCCO)O1 7.11%

inhibition, active:
CCC1SC(CC)C(=O)N(CC(=O)NC2CCCCC2)C1=O (centres undefined) 101%
Cc1ccc(-n2ncc3c(=O)[nH]cnc32)c(C)c1 54%
CN(C)/C=C1\C=C(c2ccccc2)OC1=O 49.5%
Cc1cccc(NC(=O)c2cc(N3C(=O)CCC3=O)ccc2Cl)n1 50.5%
COc1ccc(CCNC(=O)CCn2c(=O)c3ccccc3n(CC(=O)NCC3CCCO3)c2=O)cc1OC (centres undefined) 40%
CN(C)/C=C/c1c(C#N)c(=O)ncn1Cc1ccccc1 53%
CCOC(=O)c1c(NC(=O)c2ccc(Br)o2)sc2c1CCCC2 44%
CCc1nnc(NC(=O)CCN(c2ccc(C)cc2)S(=O)(=O)c2ccccc2)s1 49.2%
